Among the data in PubChem BioAssay (NCI) are growth values, retold here.

Where “and” joins values, the source holds several entries; their conditions need not be identical. Identical values can stand only once. This is part of a sample that, as a whole, favours compounds with a hit. Of some 83,000 tested, about 20% had one in any assay.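 Percent growth is the endpoint: 0 to 100 indicates growth inhibition (40 means 60% inhibition), 0 means no net growth, and negative values indicate cell death.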 Calls of active or inactive are those of the source. The calls were made as follows: active = growth percent below 10; inactive = the rest.

What all share (assay): NCI-60 one-dose screen, 48 h (100 = growth as untreated, 0 = no growth, -100 = all killed)
One assay deals with EKVX NSCLC. The conditions noted are these: 10 µM.
The next assay relates to SN12C renal. The settings on record: 10 µM.
Another assay deals with UO-31 renal. The settings on record: 10 µM.
The subject of another assay is TK-10 renal.
In the next assay the test system is ACHN renal. The conditions noted are these: 10 µM.
The next assay relates to CAKI-1 renal. The conditions noted are these: 10 µM.
Another assay deals with A498 renal. The conditions noted are these: 10 µM.
The subject of another assay is HL-60(TB) leukemia. The settings on record: 10 µM.
For the next assay, the system named is CCRF-CEM leukemia. The settings on record: 10 µM.
In a further assay the test system is SK-MEL-2 melanoma. The settings on record: 10 µM.

With `Cc1cc(C(C)(C)c2ccc(O)c(C)c2)ccc1O`, the growth is 85.2% (inactive) in the assay on EKVX NSCLC; 89.9% (inactive) in the assay with SN12C renal; 79% (inactive) in the assay on UO-31 renal; 98.9% (inactive) in the assay with TK-10 renal (10 µM unless noted); 88.7% (inactive) in the assay on ACHN renal; 84.7% (inactive) in the assay with CAKI-1 renal. Further, the growth in the assay on A498 renal is 102% (inactive); in the assay with HL-60(TB) leukemia, 71.4% (inactive); in the assay with CCRF-CEM leukemia, 127% (inactive).
With `O=[P+](O)c1ccccc1`, the growth was 109% (inactive) in the assay with SK-MEL-2 melanoma; 115% (inactive) in the assay with EKVX NSCLC; 104% (inactive) with SN12C renal; 117% (inactive) with TK-10 renal (10 µM unless noted); 102% (inactive) with ACHN renal; 103% (inactive) with CAKI-1 renal. For the same molecule, the growth in the assay with A498 renal was 104% (inactive); in the assay with HL-60(TB) leukemia, 106% (inactive); with CCRF-CEM leukemia, 79.9% (inactive).
Turning to `COc1cc(/C=C/[N+](=O)[O-])cc(Br)c1OC`, the growth is 103% (inactive) with EKVX NSCLC; 28.7% (inactive) in the assay on SN12C renal; -1.36% (active) with UO-31 renal; -38.1% (active) in the assay on TK-10 renal (10 µM unless noted); 60.7% (inactive) in the assay with ACHN renal; 61.3% (inactive) in the assay with CAKI-1 renal. The growth with HL-60(TB) leukemia was 0.838% (active); in the assay with CCRF-CEM leukemia it was 6.59% (active).
For `Cc1ccc(NC(=O)CBr)cc1`, the growth with SK-MEL-2 melanoma was 110% (inactive); in the assay on SN12C renal, 95.7% (inactive); in the assay on UO-31 renal, 86.1% (inactive); in the assay on TK-10 renal (10 µM unless noted), 110% (inactive); in the assay with ACHN renal it was 108% (inactive); in the assay on CAKI-1 renal, 104% (inactive). In addition, the growth in the assay with A498 renal is 99.3% (inactive); in the assay with CCRF-CEM leukemia it was 23.8% (inactive).
Turning to `N#CCc1ccccc1`, the growth in the assay with SK-MEL-2 melanoma was 99.9% (inactive); in the assay with SN12C renal it was 99.6% (inactive); in the assay with UO-31 renal, 93% (inactive); in the assay on TK-10 renal (10 µM unless noted), 108% (inactive); in the assay on ACHN renal it was 108% (inactive); in the assay with CAKI-1 renal it was 104% (inactive). Also, the growth in the assay with HL-60(TB) leukemia was 105% (inactive); in the assay on CCRF-CEM leukemia it was 97.3% (inactive).
As for `NC(=O)c1cc([N+](=O)[O-])c(Cl)c([N+](=O)[O-])c1`, the growth is 154% (inactive) in the assay with SK-MEL-2 melanoma; 98.3% (inactive) in the assay on EKVX NSCLC; 100% (inactive) in the assay on SN12C renal; 84.1% (inactive) in the assay with TK-10 renal (10 µM unless noted); 92.7% (inactive) with ACHN renal; 87.6% (inactive) in the assay with CAKI-1 renal. Further, the growth in the assay on HL-60(TB) leukemia was 20.1% (inactive); in the assay on CCRF-CEM leukemia, -32.4% (active).
Take `COc1ccc2c(ccc3oc([N+](=O)[O-])cc32)c1`: the growth was 6.57% (active) in the assay with SN12C renal; -13.4% (active) with UO-31 renal; -15% (active) with TK-10 renal (10 µM unless noted); 2.78% (active) in the assay on ACHN renal; 5.89% (active) in the assay on CAKI-1 renal; -76.1% (active) in the assay on A498 renal. Also, the growth in the assay on HL-60(TB) leukemia is -31.4% (active); with CCRF-CEM leukemia, 4.13% (active).
For `NNc1ccccc1`, the growth in the assay on EKVX NSCLC is 89.6% (inactive); in the assay on SN12C renal, 97.3% (inactive); in the assay on UO-31 renal it was 64% (inactive); in the assay on TK-10 renal (10 µM unless noted) it was 42.3% (inactive); in the assay on ACHN renal, 64.5% (inactive); in the assay with CAKI-1 renal, 65.4% (inactive). Besides, the growth in the assay with A498 renal was 97.5% (inactive); in the assay with HL-60(TB) leukemia, 5.84% (active); in the assay on CCRF-CEM leukemia it was 42.7% (inactive).
Consider `C[C@H]1CC[C@@]2(NC1)O[C@H]1C[C@H]3[C@@H]4CC[C@H]5C[C@@H](O)CC[C@]5(C)[C@H]4CC[C@]3(C)[C@H]1[C@@H]2C`, for which, in the assay with TK-10 renal (10 µM unless noted), the growth is 25.1% [100 µM] (inactive) and -60.4% [100 µM] (active).
`COc1cc2c(c(OC)c1OC)-c1ccc(O)c(=O)cc1[C@@H](NC(C)=O)CC2`: the growth in the assay with SK-MEL-2 melanoma is 47.9% (inactive); in the assay with SN12C renal it was 60% (inactive); in the assay with UO-31 renal, 53.3% (inactive); in the assay with TK-10 renal (10 µM), 64.4% (inactive); in the assay on TK-10 renal (100 µM) it was 12.6% (inactive); with ACHN renal, 61.2% (inactive). In addition, the growth is 26.6% (inactive) with CAKI-1 renal, 63.7% (inactive) in the assay on A498 renal, 36% (inactive) in the assay with HL-60(TB) leukemia and 16.2% (inactive) in the assay on CCRF-CEM leukemia.
With `COC12c3c(C)cc(O)c4c(=O)occ(c34)C(=O)C1C13COC(=O)c4c(O)cc(C)c(c41)C(=O)C2C3OC(C)=O` (stereo not given), the growth in the assay on SK-MEL-2 melanoma is 81.5% (inactive); with SN12C renal it was 102% (inactive); with UO-31 renal it was 91.5% (inactive); in the assay on TK-10 renal (10 µM unless noted), 110% (inactive); with ACHN renal, 100% (inactive); with CAKI-1 renal it was 156% (inactive). The growth with A498 renal was 114% (inactive); with HL-60(TB) leukemia, 100% (inactive); in the assay on CCRF-CEM leukemia it was 96.2% (inactive).
For `Cc1cc(C)c(C[N+](C)(C)C)c(C)c1C`, the growth is -19.5% (active) in the assay with SK-MEL-2 melanoma; 0.359% (active) in the assay on SN12C renal; 4.54% (active) in the assay with UO-31 renal; 6.7% (active) in the assay with ACHN renal; 5.45% (active) in the assay on CAKI-1 renal; 8.63% (active) with A498 renal. Moreover, the growth with CCRF-CEM leukemia is -2.18% (active).
Take `CCOP(=O)(OCC)C(O)c1ccccc1Cl` (stereo not given): the growth is 93% (inactive) in the assay on SK-MEL-2 melanoma; 106% (inactive) with SN12C renal; 90.5% (inactive) with UO-31 renal; 96.8% (inactive) in the assay with ACHN renal; 101% (inactive) in the assay with CAKI-1 renal; 103% (inactive) in the assay on A498 renal. The growth was 106% (inactive) with HL-60(TB) leukemia and 93.9% (inactive) in the assay on CCRF-CEM leukemia.
Turning to `CCOC(=O)c1[nH]cnc1/N=N/N(C)N`, the growth in the assay on TK-10 renal (10 µM unless noted) was 99.8% [100 µM] (inactive) and -100% [100 µM] (active).
As for `CC[C@@H](C)[C@@H]1NC(=O)C(NC(=O)C(CC(C)C)N(C)C(=O)C2CCCN2C(=O)C(C)O)C(C)OC(=O)C(Cc2ccc(OC)cc2)N(C)C(=O)C2CCCN2C(=O)C(CC(C)C)NC(=O)C(C)C(=O)C(C(C)C)OC(=O)C[C@H]1O` (stereo not given in full), the growth in the assay on SK-MEL-2 melanoma is -52.4% (active); with EKVX NSCLC it was -10.5% (active); in the assay on SN12C renal, -14.5% (active); in the assay with UO-31 renal it was -33.2% (active); in the assay on TK-10 renal (10 µM unless noted) it was -15.3% (active); in the assay with ACHN renal it was -70.5% (active). The growth is -6.01% (active) in the assay on CAKI-1 renal, -25.2% (active) in the assay with HL-60(TB) leukemia and -20.7% (active) in the assay on CCRF-CEM leukemia.
On to `COc1cc([N+](=O)[O-])c2ncccc2c1[N+](=O)[O-]`, for which the growth in the assay on EKVX NSCLC was 102% (inactive); in the assay with SN12C renal, 71.4% (inactive); in the assay with UO-31 renal it was 41% (inactive); with TK-10 renal (10 µM unless noted), 27.1% (inactive); in the assay on ACHN renal, 56.1% (inactive); with CAKI-1 renal, 24.8% (inactive). Besides, the growth in the assay with A498 renal is 122% (inactive); in the assay on HL-60(TB) leukemia it was 65.5% (inactive); with CCRF-CEM leukemia it was 22.9% (inactive).
Consider `Oc1c(I)cc(I)cc1I`, for which the growth was 101% (inactive) with SK-MEL-2 melanoma; 108% (inactive) in the assay on EKVX NSCLC; 97.2% (inactive) with SN12C renal; 103% (inactive) with TK-10 renal (10 µM unless noted); 103% (inactive) in the assay with ACHN renal; 109% (inactive) in the assay with CAKI-1 renal. The growth in the assay on A498 renal is 97.9% (inactive); in the assay with HL-60(TB) leukemia, 105% (inactive); in the assay on CCRF-CEM leukemia, 94.5% (inactive).
On to `NC(=O)c1cc([N+](=O)[O-])c(Cl)c([N+](=O)[O-])c1Cl`, for which the growth in the assay with SK-MEL-2 melanoma is -14.5% (active); in the assay on EKVX NSCLC, 35.8% (inactive); in the assay on SN12C renal, 18.8% (inactive); in the assay on UO-31 renal, -62.6% (active); in the assay on TK-10 renal (10 µM unless noted), -100% (active); in the assay with ACHN renal it was -89.7% (active). In addition, the figures for the growth in the assay on HL-60(TB) leukemia and with CCRF-CEM leukemia were -26.9% (active) and -23.5% (active), respectively.
In the case of `COC1CC2C=C(C)/C=C/C=C/C(=O)NC(c3ccccc3)C/C=C/CCC(O)CC(=O)C2=C1O` (stereo not given), the growth is -89.8% (active) in the assay with SK-MEL-2 melanoma; -84.9% (active) in the assay with SN12C renal; -95.7% (active) in the assay with UO-31 renal; -59.9% (active) in the assay on TK-10 renal (10 µM unless noted); -93.3% (active) in the assay on ACHN renal; -88% (active) with CAKI-1 renal. Besides, the growth in the assay with A498 renal was -87.7% (active); in the assay on HL-60(TB) leukemia, -5.27% (active).
Turning to `COc1cc2c3cc1Oc1c(OC)c(OC)cc4c1C(Cc1ccc(cc1)Oc1cc(ccc1O)CC3N(C)CC2)N(C)CC4` (stereo not given), the growth in the assay with TK-10 renal (10 µM unless noted) is 48% [100 µM] (inactive) and -100% [100 µM] (active).
Turning to `[Cl][Sn]([c]1ccccc1)([c]1ccccc1)[c]1ccccc1`, the growth is -62.9% (active) in the assay on SK-MEL-2 melanoma; -28.9% (active) with SN12C renal; -87.9% (active) in the assay with UO-31 renal; -92.7% (active) in the assay on TK-10 renal (10 µM unless noted); -89.2% (active) in the assay on ACHN renal; -87.8% (active) in the assay with CAKI-1 renal. The growth in the assay on A498 renal was -91% (active); in the assay with HL-60(TB) leukemia, -25.3% (active); in the assay on CCRF-CEM leukemia, -46% (active).
Consider `CCCCCCCC[N+]12CN3CN(CN(C3)C1)C2`, for which the growth was 120% (inactive) with SK-MEL-2 melanoma; 96.8% (inactive) in the assay on SN12C renal; 87.9% (inactive) in the assay with UO-31 renal; 99.8% (inactive) with TK-10 renal (10 µM unless noted); 99.5% (inactive) in the assay with ACHN renal; 92.5% (inactive) in the assay on CAKI-1 renal. Further, the growth was 95.2% (inactive) in the assay on A498 renal, 137% (inactive) in the assay on HL-60(TB) leukemia and 97.1% (inactive) with CCRF-CEM leukemia.
